Data on four compounds can be found in PubChem BioAssay (Tox21).

Results filed as inconclusive are left out. Active and inactive are the calls of the source. Unless noted, calls follow the shape of the dose curve; as a rule, active = well fitted curve in the direction sought with a large enough effect in the repeat runs; inconclusive = weak or mixed curves; inactive = no such curve, though single readings can be large; an effect the other way counts as inactive or inconclusive.

A short description of test [1]: qHTS assay to identify aromatase inhibitors - cell viability counter screen (AID 743084).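 Also: cells stimulated with testosterone during compound exposure; nearly all actives have a fitted effect of over 55% in size.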 Also: potency is read from the fitted curve at half-maximal effect. The note with it: MCF-7 aro ERE viability, CellTiter-Fluor, 24 h; series mostly up to 70.3 µM.
For test [2], the target named is Aryl hydrocarbon receptor (Homo sapiens) (UniProt P35869). Description: qHTS assay to identify small molecule that activate the aryl hydrocarbon receptor (AhR) signaling pathway (AID 743085).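 Also: HG2L7.5c1 human HepG2 liver cells with stably integrated DRE-driven firefly reporter; nearly all actives have a fitted effect of over 15% in size.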 Particulars: HepG2 AhR-luc (HG2L7.5c1), luciferase, 24 h; series mostly up to 70.3 µM. In a few lines: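 HepG2 cells stably carrying a 20-DRE firefly luciferase reporter (HG2L7.5c1) treated with compound for 24 hr at 37C. Luciferase read by ONE-Glo luminescence, with CellTiter-Fluor viability read first.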
Chain of Aryl hydrocarbon receptor (Homo sapiens) (P35869 whole entry, looked up): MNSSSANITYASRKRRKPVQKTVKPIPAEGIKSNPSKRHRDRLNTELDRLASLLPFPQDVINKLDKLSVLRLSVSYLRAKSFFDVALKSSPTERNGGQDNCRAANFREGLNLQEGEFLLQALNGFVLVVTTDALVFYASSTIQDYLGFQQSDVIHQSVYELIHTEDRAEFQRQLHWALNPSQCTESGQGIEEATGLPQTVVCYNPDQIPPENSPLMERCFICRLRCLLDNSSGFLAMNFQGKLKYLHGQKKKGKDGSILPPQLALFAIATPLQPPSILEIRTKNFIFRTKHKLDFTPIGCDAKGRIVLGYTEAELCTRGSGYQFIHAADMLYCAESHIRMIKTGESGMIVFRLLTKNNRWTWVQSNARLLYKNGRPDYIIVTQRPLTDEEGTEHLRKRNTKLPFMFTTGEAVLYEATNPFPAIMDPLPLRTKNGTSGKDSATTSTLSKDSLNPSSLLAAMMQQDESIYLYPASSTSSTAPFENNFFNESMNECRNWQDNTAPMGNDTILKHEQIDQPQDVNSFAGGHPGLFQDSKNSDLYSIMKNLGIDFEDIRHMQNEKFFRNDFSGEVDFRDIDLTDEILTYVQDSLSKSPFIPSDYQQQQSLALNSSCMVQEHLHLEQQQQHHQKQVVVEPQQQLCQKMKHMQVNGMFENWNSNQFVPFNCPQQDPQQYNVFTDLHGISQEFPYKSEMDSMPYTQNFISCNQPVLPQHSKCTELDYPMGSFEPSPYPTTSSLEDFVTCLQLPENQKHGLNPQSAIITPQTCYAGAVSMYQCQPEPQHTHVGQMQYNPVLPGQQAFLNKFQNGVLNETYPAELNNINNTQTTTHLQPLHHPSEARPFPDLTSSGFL
(In general: Quantitative high-throughput screening tests each substance at several concentrations.)

Test [3] can be described thus: qHTS assay to identify small molecule that activate the aryl hydrocarbon receptor (AhR) signaling pathway - cell viability counter screen (AID 743086). Also: nearly all actives have a fitted effect of over 45% in size. Particulars: HepG2-AhR-luc viability, CellTiter-Fluor, 24 h; series mostly up to 70.3 µM. The essentials:
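HepG2-AhR-luc (HG2L7.5c1) cells, 4000/well, were preincubated 5 h at 37C, exposed to compound in qHTS format for 24 hr at 37C, then given CellTiter-Fluor for 30 min; viability was read as fluorescence in the reporter wells.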

Test [4] addresses Peroxisome proliferator-activated receptor gamma (Homo sapiens) (UniProt P37231). Description: qHTS assay to identify small molecule agonists of the peroxisome proliferator-activated receptor gamma (PPARg) signaling pathway (AID 743094; active = well fitted activation curve with a large enough effect in the signal ratio in the repeat runs, not every such curve was filed as active; the % refers to the signal ratio). Particulars: HEK293H PPARg-UAS-bla, beta-lactamase FRET ratio, 17 h; series mostly up to 57 µM. The essentials: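 Cells from the PPARg UAS-bla HEK293H line are plated and incubated 5 h at 37C. Compounds in DMSO are pinned in and left 17 h at 37C. LiveBLAzer B/G substrate is then added for 1 h at room temperature before fluorescence is measured.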

For test [5] the target is unchanged. Put plainly: qHTS assay to identify small molecule antagonists of the peroxisome proliferator-activated receptor gamma (PPARg) signaling pathway (AID 743191; calls by dose curve; also: nearly all actives have a fitted effect of over 30% in size; also: potency is read from the fitted curve at half-maximal effect). Particulars: HEK293H PPARg-UAS-bla, beta-lactamase ratio, antagonist, 17 h; series mostly up to 62.6 µM. The essentials:
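GeneBLAzer PPARg UAS-bla HEK293H cells carrying a UAS-driven beta-lactamase reporter were plated at 3000 cells/well, preincubated 5 h at 37C, then given compound for 17 h at 37C; LiveBLAzer B/G FRET substrate was read after 1 h at room temperature.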

Test [6] can be described thus: qHTS assay for small molecule agonists of the antioxidant response element (ARE) signaling pathway - cell viability counter screen (AID 743203; calls by dose curve; also: nearly all actives have a fitted effect of over 55% in size). The note with it: ARE-bla HepG2 viability, CellTiter-Glo luminescence, 16 h; series mostly up to 73.3 µM. The essentials: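 Cytotoxicity was tested in parallel with the ARE reporter screen. ARE-bla HepG2 cells were exposed to compounds for 16 hrs, and viability was taken from CellTiter-Glo luminescence.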

Test [7] is described as follows: qHTS assay for small molecule activators of the heat shock response signaling pathway - cell viability counter screen (AID 743209). Also: nearly all actives have a fitted effect of over 50% in size. The note with it: HSE-bla HeLa viability, CellTiter-Glo luminescence, 5 h; series mostly up to 62.6 µM. The essentials: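 Cytotoxicity counter screen run in parallel with the HSE beta-lactamase reporter, using the same wells. HeLa HSE-bla cells received compound for 5 h at 37 C; ATP-based CellTiter-Glo luminescence was measured after 30 min at room temperature.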

Test [8] can be described thus: qHTS assay for small molecule activators of the heat shock response signaling pathway (AID 743210; active = well fitted activation curve with a large enough effect in the signal ratio in the repeat runs, with a control signal flat, not every such curve was filed as active; the % refers to the signal ratio). The note with it: HeLa HSE-bla reporter, beta-lactamase ratio, 5 h; series mostly up to 62.6 µM. In a few lines: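 Activation of heat shock element-controlled beta-lactamase expression is measured in HeLa cells by LiveBLAzer FRET fluorescence, with compound exposure lasting 5 h at 37 C and substrate loading 2.5 h at room temperature.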

In test [9] the target is Peroxisome proliferator-activated receptor delta (Homo sapiens) (UniProt Q03181). Put plainly: qHTS assay to identify small molecule agonists of the peroxisome proliferator-activated receptor delta (PPARd) signaling pathway (AID 743212; calls by dose curve). The note with it: HEK293H PPARd-UAS-bla, beta-lactamase FRET ratio, 17 h; series mostly up to 62.6 µM. The essentials:
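Cells expressing a UAS-driven beta-lactamase reporter (PPARd-bla HEK293H) were given test compounds after a 5 h settle and kept at 37 C. Reporter activity was then measured as FRET fluorescence using LiveBLAzer B/G substrate.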

Test [10] addresses Bile acid receptor (Homo sapiens) (UniProt Q96RI1). Description: qHTS assay to identify small molecule antagonists of the farnesoid-X-receptor (FXR) signaling pathway (AID 743217; active = well fitted inhibition curve with a large enough effect in the signal ratio in the repeat runs, not every such curve was filed as active; the % refers to the signal ratio). Particulars: HEK293T FXR-UAS-bla, beta-lactamase ratio, CDCA-stimulated, 16 h; series mostly up to 62.6 µM. The essentials: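 Cells carrying a UAS-driven beta-lactamase reporter (GeneBLAzer FXR-UAS-bla HEK 293T) were plated and rested 5 h at 37 °C. Compounds in DMSO were added alongside chenodeoxycholic acid agonist at 50 uM final and left 16 h at 37 °C before FRET substrate readout.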

For test [11] the target is unchanged. Put plainly: qHTS assay to identify small molecule agonists of the farnesoid-X-receptor (FXR) signaling pathway (AID 743220; active = well fitted activation curve with a large enough effect in the signal ratio in the repeat runs, not every such curve was filed as active; the % refers to the signal ratio). The note with it: HEK293T FXR-UAS-bla, beta-lactamase FRET ratio, 16 h; series mostly up to 62.6 µM. In a few lines: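 FXR-UAS-bla HEK 293T cells carrying a UAS-driven beta-lactamase reporter were plated for 5 h at 37C/5% CO2, then exposed to DMSO-dissolved Tox21 10K compounds for 16 h at 37C. A LiveBLAzer B/G FRET substrate was loaded for 2 h at room temperature before fluorescence reading.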

The nature of test [12]: qHTS assay to identify small molecule antagonists of the farnesoid-X-receptor (FXR) signaling pathway - cell viability counter screen (AID 743221; active = well fitted cell-killing curve with a large enough effect in the repeat runs, not every such curve was filed as active; also: nearly all actives have a fitted effect of over 50% in size). The note with it: FXR-bla HEK293T viability, CellTiter-Glo luminescence, 16 h; series mostly up to 62.6 µM. The essentials: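 GeneBLAzer FXR-UAS-bla HEK 293T cells, compound plus chenodeoxycholic acid (50 uM final), 16 h at 37 C. CellTiter-Glo added to the same wells after the beta-lactamase read; luminescence read after 30 min at room temperature as viability.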

In test [13] the target is Vitamin D3 receptor (Homo sapiens) (UniProt P11473). Description: qHTS assay to identify small molecule agonists of the vitamin D receptor (VDR) signaling pathway (AID 743222; calls by dose curve). The note with it: HEK293T VDR-UAS-bla, beta-lactamase FRET ratio, 16 h; series mostly up to 63.5 µM. In a few lines: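 Cells carrying a VDR-driven beta-lactamase reporter are seeded at 2,000 per well and rested 4 h. Compounds in DMSO are added for 16 h at 37C, and FRET substrate fluorescence is measured after 2 h at room temperature.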
Chain of Vitamin D3 receptor (Homo sapiens) (P11473 whole entry, looked up): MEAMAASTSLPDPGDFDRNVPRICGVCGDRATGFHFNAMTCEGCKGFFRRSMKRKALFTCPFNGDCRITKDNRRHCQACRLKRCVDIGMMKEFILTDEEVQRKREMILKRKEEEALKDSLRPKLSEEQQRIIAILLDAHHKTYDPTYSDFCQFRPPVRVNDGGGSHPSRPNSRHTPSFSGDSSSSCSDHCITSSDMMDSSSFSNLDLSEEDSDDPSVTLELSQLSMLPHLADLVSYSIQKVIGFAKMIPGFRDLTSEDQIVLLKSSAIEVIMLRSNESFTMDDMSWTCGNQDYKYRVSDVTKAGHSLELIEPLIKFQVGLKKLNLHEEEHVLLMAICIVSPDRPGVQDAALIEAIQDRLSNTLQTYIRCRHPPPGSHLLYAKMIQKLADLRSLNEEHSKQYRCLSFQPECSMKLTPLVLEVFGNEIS

A short description of test [14]: qHTS assay to identify small molecule antagonists of the peroxisome proliferator-activated receptor gamma (PPARg) signaling pathway - cell viability counter screen (AID 743194). Also: nearly all actives have a fitted effect of over 55% in size. The note with it: PPARg-bla HEK293H viability, CellTiter-Glo luminescence, 17 h, co-treated with 50 nM rosiglitazone; series mostly up to 62.6 µM. The essentials:
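PPARg-UAS-bla HEK293H cells were plated, rested 5 h at 37 C, then treated with compounds plus rosiglitazone (50 nM final) for 17 h at 37 C; viability was then read by CellTiter-Glo luminescence after 30 min at room temperature.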

Test [15] can be described thus: qHTS assay for small molecule agonists of the antioxidant response element (ARE) signaling pathway (AID 743202; active = well fitted activation curve with a large enough effect in the signal ratio in the repeat runs, not every such curve was filed as active; the % refers to the signal ratio). The note with it: HepG2 ARE-bla reporter, beta-lactamase FRET, 16 h; series mostly up to 73.3 µM. The essentials:
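Steps: seed ARE-bla HepG2 cells (2,000/well); incubate 5 h at 37 C; add compounds by pin tool; incubate 16 h at 37 C; add FRET substrate; read fluorescence after 2 h at RT.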

Test [16] concerns the target Peroxisome proliferator-activated receptor delta (Homo sapiens) (UniProt Q03181). Description: qHTS assay to identify small molecule antagonists of the peroxisome proliferator-activated receptor delta (PPARd) signaling pathway (AID 743215; active = well fitted inhibition curve with a large enough effect in the signal ratio in the repeat runs, not every such curve was filed as active; the % refers to the signal ratio;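 also: cells stimulated with agonist L165041 at 300 nM final during compound exposure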). Particulars: HEK293H PPARd-UAS-bla, beta-lactamase FRET ratio, antagonist, 17 h; series mostly up to 62 µM. The essentials:
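Cells: HEK293H with a UAS-driven beta-lactamase reporter responsive to PPARd. Compounds were co-added with L165041 (300 nM, final) and incubated 17 h at 37 C before a 2 h room-temperature FRET substrate step and fluorescence reading.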

Test [17] in a line: qHTS assay to identify small molecule agonists of the peroxisome proliferator-activated receptor delta (PPARd) signaling pathway - cell viability counter screen (AID 743211). Also: nearly all actives have a fitted effect of over 55% in size. The note with it: PPARd-bla HEK293H viability, CellTiter-Glo luminescence, 17 h; series mostly up to 62.6 µM. In a few lines: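 PPARd-bla HEK293H cells (3000/well) were pre-incubated 5 h at 37 C, then exposed to compound for 17 h at 37 C. After 2 h with LiveBLAzer substrate, CellTiter-Glo was added to the same wells; luminescence read after 30 min at room temperature.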

A short description of test [18]: qHTS assay to identify small molecule antagonists of the peroxisome proliferator-activated receptor delta (PPARd) signaling pathway - cell viability counter screen (AID 743213). Also: nearly all actives have a fitted effect of over 50% in size. The note with it: PPARd-bla HEK293H viability, CellTiter-Glo luminescence, 17 h; series mostly up to 62 µM. In a few lines: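 Cytotoxicity counter screen: CellTiter-Glo luminescence read 30 min after addition, in the same wells as the reporter assay. There, PPARd UAS-bla HEK293H cells (3000/well) were treated 17 h at 37 C with compound and 300 nM L165041.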

A short description of test [19]: qHTS assay to identify small molecule agonists of the farnesoid-X-receptor (FXR) signaling pathway - cell viability counter screen (AID 743218). Also: nearly all actives have a fitted effect of over 45% in size. Particulars: FXR-bla HEK293T viability, CellTiter-Glo luminescence, 16 h; series mostly up to 62.6 µM. The essentials: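 Cells were seeded, left 5 h at 37 C and 5% CO2, then dosed with compound in DMSO for 16 h. After the beta-lactamase FRET read, CellTiter-Glo was added and luminescence measured 30 min later.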

Test [20] has as its target Vitamin D3 receptor (Homo sapiens) (UniProt P11473). Description: qHTS assay to identify small molecule antagonists of the vitamin D receptor (VDR) signaling pathway (AID 743223; active = well fitted inhibition curve with a large enough effect in the signal ratio in the repeat runs, not every such curve was filed as active; the % refers to the signal ratio). The note with it: VDR-UAS-bla HEK293T, beta-lactamase FRET ratio, 16 h; series mostly up to 61 µM. In a few lines: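 VDR-bla cells were treated with compound plus 3 nM final 1alpha,25-dihydroxyvitamin D3 for 16 h at 37C. Beta-lactamase reporter read by B/G FRET substrate fluorescence after 2 h at room temperature. qHTS format.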

Chain of Peroxisome proliferator-activated receptor gamma (Homo sapiens) (P37231 whole entry, looked up): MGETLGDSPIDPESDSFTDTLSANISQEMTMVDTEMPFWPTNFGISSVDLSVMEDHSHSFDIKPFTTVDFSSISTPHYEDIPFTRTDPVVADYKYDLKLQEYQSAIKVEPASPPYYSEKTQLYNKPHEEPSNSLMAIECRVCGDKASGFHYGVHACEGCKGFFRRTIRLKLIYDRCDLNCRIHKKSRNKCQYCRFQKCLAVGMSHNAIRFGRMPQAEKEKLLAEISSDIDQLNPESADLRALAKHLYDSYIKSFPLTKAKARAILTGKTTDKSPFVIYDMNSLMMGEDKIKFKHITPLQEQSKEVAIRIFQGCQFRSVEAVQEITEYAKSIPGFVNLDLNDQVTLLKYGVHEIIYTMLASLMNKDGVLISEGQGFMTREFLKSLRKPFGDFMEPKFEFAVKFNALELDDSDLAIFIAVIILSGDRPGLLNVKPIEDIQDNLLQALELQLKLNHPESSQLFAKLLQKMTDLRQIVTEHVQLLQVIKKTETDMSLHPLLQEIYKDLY
Chain of Bile acid receptor (Homo sapiens) (Q96RI1 whole entry, looked up): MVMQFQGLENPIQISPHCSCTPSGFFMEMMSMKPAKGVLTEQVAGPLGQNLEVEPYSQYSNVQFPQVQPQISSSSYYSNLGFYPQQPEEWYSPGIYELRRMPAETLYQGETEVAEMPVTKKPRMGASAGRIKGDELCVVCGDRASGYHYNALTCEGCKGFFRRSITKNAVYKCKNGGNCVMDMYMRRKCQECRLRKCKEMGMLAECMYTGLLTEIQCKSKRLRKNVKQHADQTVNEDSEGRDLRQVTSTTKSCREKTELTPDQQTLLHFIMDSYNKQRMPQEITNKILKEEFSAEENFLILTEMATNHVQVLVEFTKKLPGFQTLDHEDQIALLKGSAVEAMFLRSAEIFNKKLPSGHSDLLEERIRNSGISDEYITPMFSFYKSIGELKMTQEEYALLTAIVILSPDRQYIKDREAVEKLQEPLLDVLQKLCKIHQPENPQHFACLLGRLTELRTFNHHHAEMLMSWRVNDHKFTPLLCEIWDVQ
Chain of Peroxisome proliferator-activated receptor delta (Homo sapiens) (Q03181 whole entry, looked up): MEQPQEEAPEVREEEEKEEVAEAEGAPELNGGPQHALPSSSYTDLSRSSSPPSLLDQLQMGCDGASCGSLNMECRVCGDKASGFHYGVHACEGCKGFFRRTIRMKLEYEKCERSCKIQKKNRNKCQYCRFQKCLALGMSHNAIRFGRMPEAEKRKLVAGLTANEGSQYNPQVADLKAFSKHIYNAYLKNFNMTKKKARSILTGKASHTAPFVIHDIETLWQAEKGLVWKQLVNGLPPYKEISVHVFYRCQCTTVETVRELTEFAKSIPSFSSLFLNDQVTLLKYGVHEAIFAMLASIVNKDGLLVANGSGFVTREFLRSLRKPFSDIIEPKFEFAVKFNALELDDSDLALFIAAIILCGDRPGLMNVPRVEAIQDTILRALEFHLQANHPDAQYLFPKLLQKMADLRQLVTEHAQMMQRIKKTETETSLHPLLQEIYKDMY

With `CCOC(=O)NCCOc1ccc(Oc2ccccc2)cc1`, the Potency result in [1], in test [2], in test [3], in test [4], in [6] and in test [7] was “inactive” in each case. Besides, the Potency result in test [8], in test [9], in test [10], in test [11], in test [12] and in test [13] was “inactive” in each case. Also, the Potency in test [5] is 38.9 µM (active).
Consider `CCCCC(CC)CN1C(=O)C2C3C=CC(C3)C2C1=O` (centres undefined), for which the Potency in test [1] is 54.5 µM (active). Further, the Potency entry in [2], in [3], in test [4], in [14], in [15] and in test [6] was “inactive” throughout. Besides, the Potency entry in test [7], in test [8], in [9], in [16] and in test [13] was “inactive” in each case.
With `CCCn1cnc2c1c(=O)n(CCCCC(C)=O)c(=O)n2C`, the Potency result in [1], in test [2], in test [3], in test [4], in test [14] and in [15] was “inactive” throughout. Moreover, the Potency result in test [6], in test [7], in test [8], in test [17], in test [9] and in test [18] was “inactive” in each case. Also, the Potency entry in [16], in [10], in [19], in test [11], in test [12] and in test [13] was “inactive” in each case. Further, the outcome in test [20] was inactive.
Take `CCCCNc1ccc(C(=O)OCCOCCOCCOCCOCCOCCOCCOCCOCCOC)cc1`: the Potency result in [1], in test [2], in test [3], in test [4], in test [5] and in [6] was “inactive” in each case. Besides, the Potency result in test [8], in test [9], in test [18], in test [10], in [19] and in [11] was “inactive” in each case. The Potency result in test [12] and in [13] was “inactive” in each case. Besides, in test [20], the outcome was inactive.
